Data reported in PubChem BioAssay AID1259309 (ICCB-Longwood Screening Facility, Harvard Medical School, 2017).
Several values for one entry are separate records, joined by “and”; a condition that tells them apart may be missing. Equal values may be shown once. Screen size: about 330,000 compounds; about 1,800 (0.55%) were called active. Cut-off read from the data, not from the text of the source: active = growth inhibition above about 68%; inactive = the rest. The list comes from a sample in which actives are over-represented; it also holds similar structures and randomly drawn compounds.

assay: growth inhibition of ugtP-null S. aureus, primary screen, RN4220 ugtP deletion, OD600 (AID 1259309); conditions: 16 h, stronger effect = higher value;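 note: plate controls were untreated wells for no effect and antibiotic for full effect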

SMILES	growth inhibition
COc1ccc(CC2CN3C(=NCC3C)N2CCNC(=O)CCC2CCCCC2)cc1 (centres undefined)	-6.07% (inactive) and 2.3% (inactive)
COc1ccc2nc(N=C(N)NC(=O)N3c4ccccc4Sc4ccccc43)nc(C)c2c1	-21.3% (inactive)
CC(=NN=C1SC(CC(=O)O)C(=O)N1c1ccccc1)c1ccc(C)cc1 (centres undefined)	7.85% (inactive)
CON=CCC(=O)c1cnc(-c2ccc(Cl)cc2)s1	87.5% (active)
CN1CCN(N=Cc2ccc(-c3ccc([N+](=O)[O-])cc3Cl)o2)CC1	3.66% (inactive)
O=C(/C=C/c1ccco1)NC(=S)N1CCCCC1	7.55% (inactive)
Cc1ccccc1C=Nn1c(C2CCCCC2)n[nH]c1=S	-0.971% (inactive)
COc1c(N2CCN(C(=S)Nc3ccccc3F)C(C)C2)c(F)cc2c(=O)c(C(=O)O)cn(C3CC3)c12 (centres undefined)	100% (active)
O=C(CN1CCN(Cc2ccccc2)CC1)NN=Cc1ccc(Br)s1	-1.87% (inactive)
CC(C)CC(=O)NC(=S)Nc1cc(C(=O)O)ccc1Cl	9.77% (inactive)
O=C(CON=Cc1c(Cl)cccc1Cl)NNC(=O)c1cccc(Cl)c1	2.89% (inactive)
COc1ccccc1C(=O)NCC(=O)OCC(=O)Nc1nnc(-c2ccccc2)o1	-1.67% (inactive)
O=C(CSc1nc2ccccc2n1Cc1ccc(Cl)cc1)NN=Cc1ccccc1C(=O)O	0.317% (inactive)
COc1ccc(C2CC(=O)C=C(c3ccc4ccn(C)c4c3)C2)cc1 (centres undefined)	4.99% (inactive)
COc1cc(C(=O)NCC(=O)NN=C(C)Cc2ccccc2)cc(OC)c1OC	1.68% (inactive)
NCCCCC(C(=O)N1CCNCC1)n1cc(CCC(=O)O)nn1 (centres undefined)	3.28% (inactive)
CC(C)(C)Cc1nnc(NC(=O)c2cc(-c3ccccc3)nc3ccccc23)s1	-17.6% (inactive)
N#CC1=C(SCc2ccccc2)NC(=O)C(C#N)C12CCCC2 (centres undefined)	-2.16% (inactive)
O=C(CCC(=O)Nc1ccc(F)cc1)NN=Cc1ccccc1	-1.26% (inactive)
CC(C)=CCCC1(C)C=Cc2c(ccc3c2[nH]c2cc(O)c(C)cc23)O1 (centres undefined)	95.6% (active)
C/C(C=NNC(=O)CSc1nc2ccccc2n1C)=C\c1ccco1	3.58% (inactive)
Cn1cc(Cl)c(C(=O)NNC(=S)Nc2cccc(Cl)c2)n1	-5.85% (inactive)
Cc1ccc(NCC(=O)NN=Cc2ccc([N+](=O)[O-])o2)cc1	26.7% (inactive)
Cc1nc2c(cnn2-c2ccccc2)c(=O)n1N=Cc1ccccc1	6.82% (inactive)
O=c1c2ccccc2nc(/C=C/c2ccco2)n1-c1ccccc1O	92% (active)

SMILES	growth inhibition
CNC(=S)NN=Cc1c(C(=O)OC)cnn1-c1ccc(F)cc1F	2.84% (inactive)
COc1ccc(-c2csc3ncnc(N4CCN(S(=O)(=O)c5ccccc5C#N)CC4)c23)cc1	95.8% (active)
Cc1cc([N+](=O)[O-])cc(C=NNC(=O)C2COc3ccccc3O2)c1O (centres undefined)	9.3% (inactive)
O=S1(=O)C[C@@H]2N=C(NN=Cc3ccccc3)S[C@@H]2C1	-0.808% (inactive)
OCc1ccc(OCCCOc2cccc3cccnc23)cc1	-3.52% (inactive)
COc1ccc(C(C)=NNC(=O)c2cccc(S(=O)(=O)N3CCCC3)c2)c(O)c1	4.49% (inactive)
O=C(CN1CCCCCC1)Nc1ccc(Br)cc1Br	4.57% (inactive)
COc1ccc(/C=C/C(=O)c2cc(Br)ccc(=O)c2O)cc1	95.4% (active)
Cc1ccc(C(=O)NC(=S)Nc2ccccc2C)cc1	83.5% (active)
CCOC(=O)C1(CCOc2ccccc2)CCN(Cc2cc(OC)cc(OC)c2)CC1	2.42% (inactive)
N#CC(=C(O)CCl)c1nnc2n1CCCCC2	4.05% (inactive)
CC1CN(C(C)CO)C(=O)Cc2cc(NC(=O)C3CC3)ccc2OC1CN(C)Cc1ccc(Oc2ccccc2)cc1 (centres undefined)	9.46% (inactive)
O=C(CNC(=O)c1ccc(-c2ccccc2)cc1)OCc1ccc(Cl)cc1	19.4% (inactive)
C/C(C=NNc1nc(C)cc(=O)[nH]1)=C\c1ccccc1	-4.37% (inactive)
O=C(NC(=S)Nc1cccc2c(O)cccc12)c1cccc(Br)c1	99.6% (active)
Cc1ccc(NC(=S)NN=C2CC(C)(C)Oc3ccc(O)cc32)cc1	-1.6% (inactive)
CCCCN1C(=N)N(C(C)CN2CCCC2CN2C(N)=NCC2Cc2ccccc2)CC1C(C)CC (centres undefined)	2.45% (inactive)
COc1ccc(C(=O)/C=C/c2cccnc2)c(OC)c1	5.58% (inactive)
CC(=O)c1cccc(NC(=O)C2COc3ccccc3O2)c1 (centres undefined)	8.46% (inactive)
O=[N+]([O-])c1cccc(C=NNc2nc(NCc3ccccc3)nc(N3CCOCC3)n2)c1O	1.29% (inactive)
COC(=O)c1ccc(-c2c(-c3ccccc3)ncc3cc(OC)c(OC)cc23)cc1	97.6% (active)
Cc1nc2cc(NC(=O)Nc3cccc(F)c3)ccc2n1C	-1.04% (inactive)
COc1cccc(C2CC=C(C(=O)O)C(c3ccc(F)cc3)N2S(=O)(=O)c2ccc(C)cc2)c1 (centres undefined)	24.5% (inactive)
COc1ccc(C(=O)NN=Cc2ccc(OC)c(CN3CCCc4ccccc43)c2)cc1	-10.3% (inactive)
